# Screening results: PubChem BioAssay, National Center for Advancing Translational Sciences (NCATS)
# Vif-APOBEC3G blk = blocks the Vif interaction with human APOBEC3G. Potency, µM (doses to about 46.1 µM), hits mostly inhibitors. Q9HC16. AID 602310. 410,000 tested, 0.076% active. HeLa A3G-eYFP + Vif (tagged APOBEC3G with the HIV-1 protein that degrades it), YFP fluorescence, overnight; also: nearly all actives have a fitted effect of over 60% in size
# Target sequence (Q9HC16 whole entry, looked up): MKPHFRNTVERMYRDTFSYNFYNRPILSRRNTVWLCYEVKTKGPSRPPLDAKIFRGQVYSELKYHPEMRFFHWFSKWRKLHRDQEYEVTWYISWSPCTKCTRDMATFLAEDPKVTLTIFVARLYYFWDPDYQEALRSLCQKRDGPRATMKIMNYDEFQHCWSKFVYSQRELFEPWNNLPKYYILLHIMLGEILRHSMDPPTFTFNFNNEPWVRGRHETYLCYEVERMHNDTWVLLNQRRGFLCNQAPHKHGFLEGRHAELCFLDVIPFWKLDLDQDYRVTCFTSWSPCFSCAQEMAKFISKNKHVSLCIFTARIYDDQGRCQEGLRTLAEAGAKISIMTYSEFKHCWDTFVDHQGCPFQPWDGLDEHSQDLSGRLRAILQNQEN
#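 HeLa cells stably expressing Vif and C-terminally eYFP-tagged A3G, seeded overnight at 37 deg C, then exposed to compound by pintool overnight at 37 deg C. Rise in yellow fluorescence (Ex 488/Em 500-530, Acumen) marks blocked Vif-driven A3G degradation.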
# PINK1 expr mod = changes PINK1 expression | PINK1 immunofluorescence, high-content cytometry, 24 h | Potency, µM (highest dose often 76.6 µM), actives largely listed as activators | 410,000 tested, 0.2% active | AID 624263; active = well fitted activation curve with a large enough effect; inconclusive = small, poorly fitted or top-dose-only effect; cell line not stated here; also: nearly all actives have a fitted effect of over 65% in size
#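 PINK1 protein level read as immunofluorescence by microplate cytometer in a fixed, stained stable cell line after 24 h exposure to five compound concentrations, with CCCP as control.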
# Vif-APOBEC3F blk = Vif-A3F binding inhibition; HeLa A3F-eYFP + Vif (tagged APOBEC3F with the HIV-1 protein that degrades it), YFP fluorescence increase; Potency, µM (titrated, usually from 46.1 µM); 390,000 tested, 0.2% active; AID 602313; also: nearly all actives have a fitted effect of over 65% in size
#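 HeLa cells stably expressing A3F-eYFP plus Vif, plated and incubated overnight at 37 deg C, then exposed to compounds overnight at 37 deg C. Blocked degradation read as raised yellow fluorescence (Ex 488/Em 500-530).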
# Epigenetic reg = regulators of epigenetic silencing causing reporter derepression in mouse cells | Potency, µM (series often up to 53.9 µM), most hits filed as activators | murine LDR cells, GFP reporter derepression, 30 h | 280,000 tested, 0.2% active; also: nearly all actives have a fitted effect of over 60% in size
#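 GFP-positive cell count by laser-scanning cytometry (objects 20–120 um) after 30 h, 37 C compound exposure of murine LDR cells; reporter is CMV-GFP integrated at a silenced locus, inducible by HDAC or DNMT inhibitors.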
# Hits are given with their value; i = inactive; ? = inconclusive; nt = not tested or not shown; ! = not confirmed by another sample. A selection: hits, their analogues and other compounds. The true share with any hit is near 0.51%. Unless noted, calls follow the shape of the dose curve; as a rule, active = well fitted curve in the direction sought with a large enough effect; inconclusive = small, poorly fitted or top-dose-only effect, or another doubt; inactive = no such curve, though single readings can be large; an effect the other way counts as inactive or inconclusive.
SMILES,Vif-APOBEC3G blk,PINK1 expr mod,Vif-APOBEC3F blk,Epigenetic reg
Cc1cc(/C=C/c2ccnc3ccccc23)ccc1N(CCCl)CCCl,i,i,nt,nt
CCN(CC)c1ccc(N=Cc2c(O)n(-c3ccccc3)c(=O)[nH]c2=O)cc1,i,i,i,i
O=c1[nH]c(O)c(C=NCCc2ccccc2)c(=O)[nH]1,i,i,i,i
CCCCn1c(N)c(N(CC(C)C)C(=O)c2cc(Br)c(Br)s2)c(=O)[nH]c1=O,i,i,25µM,nt
CCN(CC)c1ccc(/C=C/[N+](=O)[O-])cc1,?,i,25µM,i
CC(C)(C)c1cc([N+](=O)[O-])cc(C(C)(C)C)c1O,i,5µM,i,i
O=c1[nH]c(O)c(/C=C2\C=Nc3ccc(OCc4ccccc4)cc32)c(=O)[nH]1,i,32µM,13µM,nt
CN(C)c1ccc(/C=C/c2cc[n+](C)c3ccccc23)cc1,i,25µM,i,i
CCN1C(=O)c2ccccc2Sc2ccc(NC(=O)Nc3ccc(Br)c(C)c3)cc21,i,16µM,i,i
CCn1c(NN=O)nc2ccccc21,i,i,11µM,?
COC(=O)Cn1cc(/C=C2\C(=O)NC(=O)N(c3ccc(OC)cc3)C2=O)c2ccccc21,i,35µM,?,nt
CC(C)[C@@]1(NC(=O)[C@@H]2C[C@@H]3c4cccc5[nH]cc(c45)C[C@H]3N(C)C2)O[C@@]2(O)[C@@H]3CCCN3C(=O)[C@H](Cc3ccccc3)N2C1=O,i,i,i,22µM!
CC1=C(O)C(=O)C=C2C1=CC=C1[C@]2(C)CC[C@@]2(C)C3C[C@](C)(C(=O)O)CC[C@@]3(C)CC[C@@]12C (some centres not stated),nt,nt,nt,i
Cn1cccc1/C=C1\C(=O)NC(=O)N(CCC2=CCCCC2)C1=O,i,i,i,i
CC(=O)Nc1c2sscc-2n(C)c1=O,nt,nt,nt,i
COc1ccc(-[n+]2c(-c3ccccc3)cc(-c3ccccc3)cc2-c2ccccc2)cc1,i,16µM,i,nt
CN(C)c1ccc(/C=C/C=C/c2sc3ccccc3[n+]2C)cc1,i,5µM,i,i
ClCCN(CCCl)c1ccc(/C=C/c2ccnc3ccccc23)cc1,?,i,nt,nt
CC[C@H](C)[C@H](NC(=O)[C@H](CCCN=C(N)N)NC(=O)[C@H](CCCN=C(N)N)NC(=O)[C@H](CC(C)C)NC(=O)[C@H](Cc1ccccc1)NC(=O)CNC(=O)CNC(=O)[C@@H](N)Cc1ccc(O)cc1)C(=O)O,nt,nt,nt,i
Nc1c(Br)cc2c3c(cccc13)-c1ccccc1-2,?,i,11µM,nt
COc1cc(=O)n2c(c1C(=O)N(C)Cc1nonc1C)CCN(C(=O)C1C(C)(C)C1(C)C)CC2,nt,i,nt,nt
COc1ccc(C2=C(C(C)=O)Sc3nnc(-c4ccc(Cl)cc4)n3N2C(C)=O)cc1OC,i,i,?,i
Cc1ccc2oc(=O)c(-c3nc4ccc(C)cc4[nH]3)cc2c1,i,i,i,16µM
ClCCN(CCCl)c1ccc(C=Cc2ccncn2)cc1,i,i,22µM,nt
C[C@]12CC[C@@H](O)CC1CCC1C2CC[C@]2(C)C(=O)CC[C@@H]12 (some centres not stated),nt,nt,nt,i
SMILES,Vif-APOBEC3G blk,PINK1 expr mod,Vif-APOBEC3F blk,Epigenetic reg
O=c1[nH]c(=O)n(Cc2ccccc2Cl)c(O)c1/C=C1/C=CC=N1,?,i,8.9µM,?
CCCC1(CCC)C(=O)NC(=Nc2ccccc2)NC1=O,i,i,i,i
CCN1C(=O)/C(=C/c2ccc(N(CC)CC)cc2OC)C(=O)NC1=S,i,i,7.9µM,i
Cc1cccc(CN2CCCC(C(=O)c3cccc(OC(C)C)c3)C2)n1 (configuration not stated),i,i,22µM,i
CCC(C)C(=O)c1c(O)c(C)c2oc3c(C)c(O)c(C(=O)C(C)CC)c(O)c3c2c1O (configuration not stated),nt,16µM,nt,i
COCCOC(=O)c1c(C)n(C)c2ccc(OC(=O)N(C)C)cc12,i,5.6µM,i,i
CCN(CC)c1ccc(C=C2C(=O)N(C)C(=S)N(C)C2=O)o1,?,i,i,i
CC[n+]1c(/C=C/C=C/c2ccc(N(C)C)cc2)sc2ccccc21,i,i,i,i
CCN(CC)c1ccc(/C=C2\C(=O)NC(=S)N(c3ccc(OC)cc3OC)C2=O)o1,i,i,11µM,nt
CCN(CC)c1ccc(N=Cc2c(O)n(Cc3ccccc3)c(=O)[nH]c2=O)cc1,?,i,7.9µM!,13µM
COc1cccc(C(=O)C2CCCN(Cc3cccc(C)n3)C2)c1 (configuration not stated),i,i,?,i
CC(=O)NCC(N)C(=O)c1ccc(Cl)c(Cl)c1 (configuration not stated),nt,i,nt,nt
O=C1NC(=O)N(c2ccccc2F)C(=O)/C1=C/c1ccc(Sc2nc3ccccc3[nH]2)o1,i,i,22µM,i
COc1ccccc1/C=C1\C(=O)NC(=S)N(c2ccccc2)C1=O,i,i,i,nt
Cc1cc(/C=C/c2cccc3sc(C)[n+](CCCCI)c23)ccc1N(CCCl)CCCl,i,i,nt,nt
Nc1ccc2c(c1)Cc1cc([N+](=O)[O-])ccc1-2,?,i,11µM,?
COc1ccc(N2C(=O)/C(=C/c3ccc(N(C)C)o3)C(=O)NC2=S)cc1,i,i,?,nt
CCN(CC)c1nc2ccccc2nc1C(=O)Nc1cccc(C(C)=O)c1,?,i,i,i
O=C1NC(=O)N(c2ccc3c(c2)OCO3)C(=O)/C1=C/c1ccc(N2CCCCC2)o1,?,i,22µM,i
CN1C(=O)C(=Cc2ccc(N3CCCCC3)o2)C(=O)N(C)C1=S,?,i,4µM,i
CCCCC1(CCCC)C(=O)NC(=Nc2cccc(C)c2)NC1=O,i,16µM,i,i
Cc1ccc(Cl)cc1NC(=O)Cn1c(=O)oc2cc(S(=O)(=O)N3CCCCCC3)ccc21,i,i,?,i
Cc1c(Cl)cccc1NC(=O)c1oc2ccc(S(=O)(=O)N3CCC4(CC3)OCCO4)cc2c1C,?,i,i,i
CCCCn1c(O)c(/C=C2/C=CC=N2)c(=O)[nH]c1=O,10µM,i,?,i
COc1ccc(-n2c(/C=C/c3ccc(O)cc3)nc3ccccc3c2=O)cc1,i,i,i,nt
SMILES,Vif-APOBEC3G blk,PINK1 expr mod,Vif-APOBEC3F blk,Epigenetic reg
COc1ccc(-n2c(/C=C/c3ccc(O)c(OC)c3)nc3ccccc3c2=O)cc1,i,i,20µM,nt
CN(C)C1C(=O)C(C(N)=O)C(=O)C2(O)C(=O)C3C(=O)c4c(O)cccc4C(C)(O)C3C(O)C12 (configuration not stated),nt,nt,nt,i
COC(=O)Cn1cc(C=C2C(=O)NC(=O)NC2=O)c2ccccc21,i,i,i,nt
Cn1cccc1/C=C1\C(=O)NC(=O)N(Cc2ccccc2Cl)C1=O,i,i,11µM,i
O=C(NCc1ccccc1)c1cccc(Nc2nc3ccccc3n3nnnc23)c1,i,i,?,i
CCCCC/C=C\C/C=C\C/C=C\C/C=C\CCCC(=O)NCCCl,nt,nt,nt,i
CN(C)c1ccc(C=Cc2ccnc3c(O)cccc23)cc1,i,i,?,nt
COc1ccc(N2C(=O)NC(=O)/C(=C\c3cn(C)c4ccccc34)C2=O)cc1,i,i,22µM,nt
O=c1c2ccccc2nc(/C=C/c2ccccc2O)n1-c1ccc(Br)cc1,i,i,10µM,?
